# Test results reported in PubChem BioAssay (NCI).
# About 83,000 compounds went through this panel and 20% of them were active in at least one assay; those are over-represented in the sample as a whole.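 Activity criterion: percent growth below 10, measured after cells in 96-well plates were exposed to a single compound concentration for 48 hours.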 A number with no mark means an inactive call. The source made the active and inactive calls.
# Tests used:
# Test in all cases: NCI-60 one-dose screen, 48 h (100 = growth as untreated, 0 = no growth, -100 = all killed)
# Conditions in all cases: 10 µM unless noted
# HCT-15 colon = test system: HCT-15 colon
# HT29 colon = test system: HT29 colon
# SNB-75 CNS = test system: SNB-75 CNS
# SNB-19 CNS = test system: SNB-19 CNS
# U251 CNS = test system: U251 CNS
# PC-3 prostate = test system: PC-3 prostate
# UACC-62 melanoma = test system: UACC-62 melanoma
# LOX IMVI melanoma = test system: LOX IMVI melanoma
# SK-MEL-28 melanoma = test system: SK-MEL-28 melanoma
# SK-MEL-2 melanoma = test system: SK-MEL-2 melanoma
# EKVX NSCLC = test system: EKVX NSCLC
# SN12C renal = test system: SN12C renal
# UO-31 renal = test system: UO-31 renal
# TK-10 renal = test system: TK-10 renal
# ACHN renal = test system: ACHN renal
# A498 renal = test system: A498 renal
# CCRF-CEM leukemia = test system: CCRF-CEM leukemia
# MOLT-4 leukemia = test system: MOLT-4 leukemia
# CAKI-1 renal = test system: CAKI-1 renal
Compound,growth (HCT-15 colon),growth (HT29 colon),growth (SNB-75 CNS),growth (SNB-19 CNS),growth (U251 CNS),growth (PC-3 prostate),growth (UACC-62 melanoma),growth (LOX IMVI melanoma),growth (SK-MEL-28 melanoma),growth (SK-MEL-2 melanoma),growth (EKVX NSCLC),growth (SN12C renal),growth (UO-31 renal),growth (TK-10 renal),growth (ACHN renal),growth (A498 renal),growth (CCRF-CEM leukemia),growth (MOLT-4 leukemia),growth (CAKI-1 renal) [%]
O=c1ccccc(-c2ccc(Br)cc2)c1O,26.3%,21.9%,31.4%,13%,9.54% (active),29.5%,-49.3% (active),4.54% (active),23.2%,12%,6.92% (active),6.62% (active),-10.6% (active),21.5%,6.35% (active),31.7%,3.29% (active),5.09% (active),
COc1cc(-c2nn(-c3ccc(C(=O)O)cc3)cc2C(=O)O)ccc1O,48.6%,110%,36.6%,58.4%,78.5%,66.9%,90%,44.4%,63.5%,88.1%,76.4%,81.4%,56.1%,122%,44.8%,97.9%,67.9%,90%,
O=C(CN1CCCCC1)Nc1ccc2oc(=O)ccc2c1,104%,104%,95.6%,98.4%,102%,86.8%,97.7%,96.6%,121%,96.8%,101%,101%,79.1%,108%,111%,106%,86%,83.1%,
Cc1cc(N2CCOCC2)nc(N[C@@H]2CCC[C@H](Nc3ccnc4cc(Cl)ccc34)C2)n1,-43.5% (active),-52.9% (active),-37.3% (active),34.8%,-57.3% (active),9.75% (active),-79.7% (active),-77.3% (active),-74.3% (active),-71.5% (active),49.9%,22.7%,-84.5% (active),-68.7% (active),-61.7% (active),35.1%,-10.4% (active),2.9% (active),
CCN1CCN(c2nc(NCCNc3ccnc4cc(Cl)ccc34)c3ccccc3n2)CC1,7.08% (active),-14.1% (active),44.7%,14.4%,-16.7% (active),24.7%,-87.9% (active),-62.9% (active),-60.1% (active),-71.4% (active),53.3%,-5.71% (active),-75.2% (active),-19.4% (active),-25.7% (active),77.1%,-12.8% (active),6.3% (active),
Cc1cc(N2CCCCC2)nc(NC2CCCC(Nc3ccnc4cc(Cl)ccc34)C2)n1 (stereo not given),-67.6% (active),-59.9% (active),-80.9% (active),-20.7% (active),-97.4% (active),-72.8% (active),-86.2% (active),-84.9% (active),-84% (active),-77% (active),7.48% (active),-74.9% (active),-99% (active),-61.8% (active),-86.2% (active),-29% (active),-17.8% (active),-28.2% (active),
COc1ccc(-c2cc(-c3ccc(Nc4ccnc5cc(Cl)ccc45)cc3)nc(N3CCOCC3)n2)cc1,20.7%,8.19% (active),-14.8% (active),28.2%,-37.7% (active),46.9%,14.9%,-58.6% (active),5.53% (active),90.3%,90.4%,49.2%,87.8%,9.38% (active),80.7%,86.6%,3.53% (active),23.9%,
CC(=O)c1cc2c(N)c(C(=O)Nc3cccc4ccccc34)sc2nc1C,33.8%,5.75% (active),19.8%,21.7%,15.3%,17.5%,23.5%,41.1%,67.2%,36.5%,46.4%,40.9%,42.9%,56.2%,47.6%,13.6%,6.95% (active),24%,
Clc1ccc2nc3nc4ccc[nH]c4cc3c2c1,69.3%,83.8%,88.8%,89%,82.8%,75.1%,80.4%,91.9%,111%,88.5%,68.2%,90.8%,78.4%,43.1%,85.9%,109%,,80.5%,
Clc1ccc2c(NCCNc3nc(N4CCOCC4)nc4ccccc34)ccnc2c1,15.2%,-69.2% (active),-94.4% (active),5.66% (active),-93.1% (active),34%,-64.9% (active),-83.5% (active),-47.5% (active),-42.9% (active),31.1%,0.0194% (active),-89% (active),-88.6% (active),-44.2% (active),-12.8% (active),-8.56% (active),11.7%,
Clc1ccc2c(NCCCCNc3nc(N4CCCCC4)nc4ccccc34)ccnc2c1,-38.2% (active),-14.2% (active),-59.5% (active),18.6%,-32.9% (active),25.6%,-86.9% (active),-73.8% (active),-71.1% (active),-65.9% (active),38.9%,20.3%,-55.6% (active),-59.5% (active),-43.7% (active),41.1%,-22.9% (active),1.5% (active),
COc1ccc2cc(-c3nn(-c4ccc(C(=O)O)cc4)cc3CO)ccc2c1,98.1%,98.7%,80.9%,103%,104%,98.7%,103%,101%,112%,83.2%,90.7%,106%,86.6%,104%,104%,94.5%,102%,84.7%,
O=c1ccccc(-c2ccc(-c3ccco3)cc2)c1O,29%,24.9%,38.8%,19.3%,8.2% (active),32%,-42.3% (active),8.59% (active),30.7%,19.9%,11.8%,11.3%,-12.2% (active),33.5%,9.23% (active),39%,5.03% (active),7.73% (active),
COc1ccc(SC2c3cc(OC)c(OC)cc3Oc3nc(N)c(C#N)c(N)c32)cc1 (stereo not given),-62.2% (active),-24.9% (active),-65.2% (active),-83% (active),-98.6% (active),-76.8% (active),-75.1% (active),-92.7% (active),-70.1% (active),-26.3% (active),-51.7% (active),-90.6% (active),-100% (active),-49.6% (active),-95.6% (active),-13.8% (active),-37.2% (active),-26.8% (active),
COc1ccc(O)c(N=Nc2nccs2)c1,67.3%,79.7%,91%,94.9%,54.4%,67.3%,89.8%,60.9%,115%,91.6%,54.3%,99.4%,61.1%,106%,28.7%,88.4%,3.48% (active),7.26% (active),
CC(=O)c1cc2c(N)c(C(=O)Nc3cccc(F)c3C)sc2nc1C,85%,81.6%,68.1%,83.1%,93.3%,81.4%,52.1%,96.9%,97.4%,68.5%,95.7%,95.1%,91.2%,100%,89.4%,43%,86.7%,79.1%,
CNC(=O)c1cc(Oc2ccc(NC(=O)Nc3ccc(Cl)c(SC)c3)c(F)c2)ccn1,50%,30%,71%,75%,56%,34.2%,28%,37.7%,56.7%,21.6%,32.4%,,42.6%,55.3%,52.6%,41.3%,40.7%,22.8%,70.1
